Screens: PubChem, several laboratories
An excerpt weighted towards active compounds, which were near 1% of everything screened.
CR mimetic SO: reduction of superoxide in aged yeast, primary screen, HTS; S. cerevisiae aged cells, superoxide DHE fluorescence; hits give low values; superoxide response (% of plate mean), % at 10 µM; 0.18% of 330,000 active;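 active = superoxide response under a set limit, about three screen SD below normal, cut at about 65% in these data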;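 note: yeast aged for seven days with compound at 30 °C before DHE staining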
iPSC survival up: enhancers of single-cell hiPSC survival, primary screen, ATPlite luminescence; 100% = ROCK inhibitor wells, 0% = DMSO; survival enhancement, % at 20 µM; 0.044% of 360,000 active; in the data active = survival enhancement above about 18%;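 note: cells exposed to compounds for 16 hours before the ATP read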
Fh CTSL1 inh: Fasciola hepatica cathepsin L1 inhibitors, primary screen, counter-screen for PFM18AAP inhibitor project, biochemical, QFRET, fluorogenic peptide substrate | recombinant F. hepatica cathepsin L1, Z-Leu-Arg-MCA fluorescence | inhibition, % at 5.96 µM | 0.49% of 300,000 active | AID 1906, 2009;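 active = inhibition above the mean of all tested compounds plus 3 SD, set per screening campaign, cut at about 17% in these data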
V-ATPase pH: regulators of yeast V-ATPase proton pumping, primary screen, pHLuorin cytosolic pH fluorescence; S. cerevisiae; response, % at 10 µM; 0.37% of 350,000 active; AID 504577, 2011; in the data active = response mostly above about 7.3%, no sharp cut-off; inactive = mostly below about 5.4%; note: actives read high
A number is an active result.

How did Nc1ccccc1C(=O)NCC1(c2ccccc2)CCCC1 do in these assays?
CR mimetic SO: inactive; iPSC survival up: inactive; Fh CTSL1 inh: 17.9; V-ATPase pH: inactive

What do the screens show for `CC1=NN(/C(=N\c2nnc(C)s2)Nc2ccc(C(C)(C)C)cc2)[C@H](c2ccc(C)cc2)S1`?
CR mimetic SO: inactive; iPSC survival up: inactive; Fh CTSL1 inh: inactive; V-ATPase pH: inactive

Results for Nc1nc(N)c(N=O)c(OCC2CCCCC2)n1 ?
CR mimetic SO: inactive; iPSC survival up: inactive; Fh CTSL1 inh: 104.3; V-ATPase pH: inactive

Results for O=C(COC(=O)COc1ccccc1F)Nc1ccc2c(c1)OCO2 ?
CR mimetic SO: inactive; iPSC survival up: inactive; V-ATPase pH: inactive

How did COc1ccc2c(c1)OC13CCN(C)CC1C2C(C(=O)c1ccc(F)cc1)C(=O)N3 (stereo not given) do in these assays?
CR mimetic SO: inactive; iPSC survival up: inactive; Fh CTSL1 inh: inactive; V-ATPase pH: inactive

What do the screens show for `COc1ccc(-c2cc(C(=O)Nc3cc(S(N)(=O)=O)ccc3C)c3ccccc3n2)cc1OC`?
CR mimetic SO: inactive; iPSC survival up: inactive; Fh CTSL1 inh: 22.0; V-ATPase pH: inactive

What do the screens show for `Cc1ccc(-c2[nH]ncc2C(=O)c2cccc(F)c2)c(O)c1`?
CR mimetic SO: inactive; iPSC survival up: inactive; Fh CTSL1 inh: inactive; V-ATPase pH: inactive

Results for CC(C)(C)c1cc[n+](C2=C([O-])c3ccccc3C(=O)/C2=N\S(=O)(=O)c2cccs2)cc1 ?
CR mimetic SO: inactive; iPSC survival up: inactive; Fh CTSL1 inh: 24; V-ATPase pH: inactive

What do the screens show for `CCN(CCn1cccn1)C(=O)c1cccc(OC2CCN(S(C)(=O)=O)CC2)c1`?
CR mimetic SO: inactive; iPSC survival up: inactive; Fh CTSL1 inh: inactive; V-ATPase pH: inactive

What do the screens show for `CCc1cc(=O)oc2cc(C)cc(OC(C)C(=O)NC(Cc3c[nH]c4ccc(O)cc34)C(=O)O)c12` (stereo not given)?
CR mimetic SO: inactive; iPSC survival up: inactive; Fh CTSL1 inh: inactive; V-ATPase pH: inactive

How did O=C(O)Cn1c2ccccc2c2nc3ccccc3nc21 do in these assays?
iPSC survival up: inactive; V-ATPase pH: inactive

How did O=C(c1cccc(Br)c1)N1CCN(c2ccc(N3CCOCC3)nn2)CC1 do in these assays?
CR mimetic SO: inactive; iPSC survival up: inactive; Fh CTSL1 inh: 18.3; V-ATPase pH: inactive

Results for CSc1nc(NCCN(C)C)c2sc3nc(-c4ccco4)c4c(c3c2n1)CCC4 ?
iPSC survival up: inactive; V-ATPase pH: inactive

Results for O=C(c1cc2cc(F)ccc2[nH]1)N1CCN(Cc2ccc3c(c2)OCO3)CC1 ?
CR mimetic SO: inactive; iPSC survival up: inactive; Fh CTSL1 inh: inactive; V-ATPase pH: 13.5

Results for CCOC(=O)N1CCN(c2cc(NCCC(=O)O)c3c4c(onc24)-c2ccccc2C3=O)CC1 ?
CR mimetic SO: inactive; iPSC survival up: inactive; Fh CTSL1 inh: 21.3; V-ATPase pH: inactive

How did Cc1ccccc1-c1cc2c(nn1)-c1ccccc1C2=O do in these assays?
CR mimetic SO: inactive; iPSC survival up: inactive; Fh CTSL1 inh: 71.2; V-ATPase pH: inactive

What do the screens show for `CCN(CC)C(=O)CSc1nnc([C@@H](N)Cc2ccccc2)o1`?
CR mimetic SO: inactive; iPSC survival up: inactive; Fh CTSL1 inh: 44; V-ATPase pH: inactive

How did CC(C)(C)c1cc(O)c(C(C)(C)C)cc1O do in these assays?
CR mimetic SO: 52.0; Fh CTSL1 inh: inactive

Results for Cc1ccc(Cn2cccc2/C=C2/C(=N)N3C=CSC3=NC2=O)cc1 ?
CR mimetic SO: inactive; iPSC survival up: inactive; Fh CTSL1 inh: inactive; V-ATPase pH: inactive

Results for O=C(NCC(c1ccco1)N1CCCC1)c1ccccc1Sc1ccc(C(F)(F)F)cc1[N+](=O)[O-] (stereo not given) ?
CR mimetic SO: inactive; iPSC survival up: inactive; Fh CTSL1 inh: 20; V-ATPase pH: inactive

What do the screens show for `O=C(CCl)Nc1ccc(N2CCCCCC2)cc1`?
CR mimetic SO: inactive; iPSC survival up: inactive; Fh CTSL1 inh: 21.3; V-ATPase pH: inactive

What do the screens show for `CCOC(=O)C1=C(C)C(c2ccc(OC)cc2)NC(=S)N1` (stereo not given)?
CR mimetic SO: inactive; iPSC survival up: inactive; Fh CTSL1 inh: 17; V-ATPase pH: inactive

Results for O=S(=O)(c1cccc2cnccc12)N1CCCNCC1 ?
CR mimetic SO: inactive; iPSC survival up: 57.7; Fh CTSL1 inh: inactive; V-ATPase pH: inactive

What do the screens show for `Cc1ccccc1-c1coc2cc(O)ccc2c1=O`?
CR mimetic SO: inactive; iPSC survival up: inactive; Fh CTSL1 inh: 22.6; V-ATPase pH: inactive

How did COc1ccc(CN2CC(C(=O)NCCc3ccc(C)cc3)CC2=O)cc1 (stereo not given) do in these assays?
CR mimetic SO: inactive; iPSC survival up: inactive; Fh CTSL1 inh: inactive; V-ATPase pH: inactive

How did COc1ccc(/C=C/C(=O)Nc2ccc(S(=O)(=O)Nc3onc(C)c3C)cc2)cc1OC do in these assays?
CR mimetic SO: inactive; iPSC survival up: inactive; Fh CTSL1 inh: inactive; V-ATPase pH: inactive

What do the screens show for `CC(=O)N1N=C(c2ccco2)CC1c1cccs1` (stereo not given)?
CR mimetic SO: inactive; iPSC survival up: inactive; Fh CTSL1 inh: inactive; V-ATPase pH: inactive

How did Cc1nn(C)c(C(=O)N/N=C/c2ccc(Br)cc2)c1Cl do in these assays?
CR mimetic SO: 61; iPSC survival up: inactive; Fh CTSL1 inh: inactive; V-ATPase pH: inactive

How did CC1=NN(c2ccccc2)C(=O)C1N=Nc1ccc(S(N)(=O)=O)cc1 (stereo not given) do in these assays?
CR mimetic SO: inactive; iPSC survival up: inactive; Fh CTSL1 inh: 19.5; V-ATPase pH: inactive

Results for O=C(Nc1ccc(Cl)c(Cl)c1)c1ccc(Cn2cc(Cl)cn2)cc1 ?
iPSC survival up: inactive; V-ATPase pH: inactive

What do the screens show for `C=CCNc1nnc(SCC(=O)N2CCC(C(N)=O)CC2)s1`?
CR mimetic SO: inactive; iPSC survival up: inactive; Fh CTSL1 inh: inactive; V-ATPase pH: inactive

What do the screens show for `CCCN(C(=O)CCCSc1nc2ccccc2[nH]1)c1c(N)n(Cc2ccccc2)c(=O)[nH]c1=O`?
CR mimetic SO: inactive; iPSC survival up: inactive; Fh CTSL1 inh: 19.0; V-ATPase pH: inactive

How did CCCc1cc(=O)oc2cc(C)cc(OCC(=O)NC3CC3)c12 do in these assays?
CR mimetic SO: inactive; iPSC survival up: inactive; Fh CTSL1 inh: inactive; V-ATPase pH: inactive

How did C1CCCN(c2nc3nonc3nc2N2CCCCCC2)CC1 do in these assays?
CR mimetic SO: inactive; iPSC survival up: inactive; Fh CTSL1 inh: inactive; V-ATPase pH: inactive

What do the screens show for `Cc1ccc(NC(=O)c2cc(-c3ccco3)on2)cc1C`?
CR mimetic SO: inactive; iPSC survival up: inactive; Fh CTSL1 inh: 21.2; V-ATPase pH: inactive

How did COc1ccc(N2CCN(Cc3nc4cc(Cl)ccc4c(=O)[nH]3)CC2)cc1 do in these assays?
CR mimetic SO: inactive; iPSC survival up: inactive; Fh CTSL1 inh: inactive; V-ATPase pH: inactive

What do the screens show for `CC(NC(=O)/C(C#N)=C/c1ccco1)c1ccccc1` (stereo not given)?
CR mimetic SO: inactive; iPSC survival up: inactive; Fh CTSL1 inh: 36.1; V-ATPase pH: inactive

How did COc1ccc(CN2CC(C(=O)NCCCN3CCOCC3)CC2=O)cc1 (stereo not given) do in these assays?
CR mimetic SO: inactive; iPSC survival up: inactive; Fh CTSL1 inh: 20.7; V-ATPase pH: inactive

Results for O=C1CCN(Cc2ccccc2)C=C1c1cccc(O)c1 ?
CR mimetic SO: inactive; iPSC survival up: inactive; V-ATPase pH: inactive
